A word on the inhibition: it is the drop in the measured response relative to a control, in per cent.

Calls of active or inactive are those of the source. How the calls were made is not given here.

Pantothenate synthetase (Mycobacterium tuberculosis (strain ATCC 25618 / H37Rv)), sequence (P9WIL5 whole entry, looked up): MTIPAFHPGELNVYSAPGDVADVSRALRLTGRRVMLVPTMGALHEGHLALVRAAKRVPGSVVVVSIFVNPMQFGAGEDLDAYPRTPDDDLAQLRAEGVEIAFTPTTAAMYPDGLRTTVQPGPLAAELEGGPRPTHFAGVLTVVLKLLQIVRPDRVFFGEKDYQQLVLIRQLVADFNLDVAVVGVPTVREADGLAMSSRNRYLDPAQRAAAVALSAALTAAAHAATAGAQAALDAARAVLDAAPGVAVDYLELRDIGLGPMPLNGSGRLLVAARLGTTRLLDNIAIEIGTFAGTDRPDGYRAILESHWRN

This experiment has as its target Pantothenate synthetase (Mycobacterium tuberculosis (strain ATCC 25618 / H37Rv)) (UniProt P9WIL5). As to the kind of experiment: Coupled enzyme confirmation of inhibitors against recombinant Mtb PanC (AID 375).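 Further: 0% = full reaction with vehicle and 100% = no enzyme background.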 The following applies: coupled enzyme assay; at 10 µM, active compounds read high.
For `Cn1c(=O)c(=O)n(C)c2cc(S(=O)(=O)CCC(=O)N3CCOCC3)ccc21`, the inhibition is 0% (inactive). Next, `Cc1onc(-c2ccccc2Cl)c1C(=O)NCCn1c(C)cc2ccccc21`: 8% (inactive); `CC(C(=O)N1CCCCC1)n1sc2ccccc2c1=O` (stereo not given): 0% (inactive). Under `O=C(CSc1nc(-c2ccco2)cc(C(F)(F)F)n1)N1CCCc2ccccc21` stands 5% (inactive); under `CC1=C(C(=O)OC(C)C)C(C2CC=CCC2)NC(=O)N1` (stereo not given), 6% (inactive); under `CC(=O)N1CCc2cc(S(=O)(=O)CCC(=O)Nc3cccc(F)c3)ccc21`, 0% (inactive). On to `c1ccc(-c2n[nH]c3ccccc23)cc1`, for which the inhibition is 0% (inactive). Next, `CC(=O)c1ccc(N2CCN(C(=O)c3cc(C)on3)CC2)cc1`: 0% (inactive); `O=C(O)c1cccc(NS(=O)(=O)c2ccc3nnn(O)c3c2)c1`: 0% (inactive). Next, `Cc1csc2ncc(C(=O)Nc3ccccc3Cl)c(=O)n12`: 3% (inactive); `COc1ccc(C2NC(c3ccc(OC)c(OC)c3OC)C(C)C(=O)C2C)c(OC)c1OC` (stereo not given): 0% (inactive); `CC(=O)O[C@]1(C(C)=O)CC[C@H]2[C@@H]3C=C(C)C4=CC(=O)CC[C@]4(C)[C@H]3CC[C@@]21C`: 0% (inactive). Under `C(=N\c1c(-c2ccccc2)nc2n1CCS2)/c1ccccc1` stands 4% (inactive). As for `CCOC(=O)c1cc(-c2ccc3c(c2)OCO3)nc2onc(C)c12`, the inhibition is 0% (inactive). Next, `COc1cccc(OC)c1C(=O)n1nc(C)cc1C`: 6% (inactive).

On to `COc1cc2c(C#N)c(N3CCN(c4ccccc4OC)CC3)nc(N)c2c(N)n1`, for which the inhibition was 0% (inactive). Under `CCC(C)NC(=O)c1cc(CC(C)C)on1` (stereo not given) stands 2% (inactive). As for `CCN(CC)C(=O)CSc1nnc(-c2cc(OC)cc(OC)c2)o1`, the inhibition was 0% (inactive). Under `O=C(NC1CCCC1)c1ccc2nc[nH]c2c1` stands 0% (inactive); under `CCn1c(=O)n(CC(=O)Nc2cc(OC)ccc2OC)c(=O)c2ccccc21`, 10% (inactive). On to `CC(CCc1ccccc1)NCc1ccncc1` (stereo not given), for which the inhibition was 5% (inactive). Next, `NC(=O)c1nsnc1-c1ccccc1O`: 2% (inactive).

Take `COc1ccc(C2/C(=C(/O)c3cnn(-c4ccccc4)c3C)C(=O)C(=O)N2CCN(C)C)cc1OC` (stereo not given): the inhibition was 3% (inactive). As for `O=C(NC1CCN(Cc2ccccc2)CC1)C1CCN(S(=O)(=O)c2cccc3cccnc23)CC1`, the inhibition is 0% (inactive). Next, `COC(=O)CSc1nc(C)c(C(C)=O)cc1C#N`: 10% (inactive); `Cn1cnnc1Sc1nc2c(c(=O)n(C)c(=O)n2C)n1C`: 0% (inactive); `O=C1CCCc2c1cc(C(=O)NCc1ccco1)c(=O)n2-c1ccc(Cl)cc1`: 9% (inactive). Under `COc1ccc(CCNS(=O)(=O)c2ccc(C(=O)NCc3ccco3)cc2)cc1OC` stands 0% (inactive); under `CCCCCn1c(CN2CCN(C)CC2)nc2c1c(=O)n(C)c(=O)n2C`, 0% (inactive); under `CC(C)CC(=O)Nc1ccccc1-c1nnn(CC(=O)N2CCOCC2)n1`, 0% (inactive). Next, `CN(Cc1cccs1)c1ncnc2sccc12`: 0% (inactive); `c1ccc(CN2C3=NCCCN3c3ccccc32)cc1`: 0% (inactive); `CC1=C(C#N)C(=O)NC(C)(C)C1`: 0% (inactive). For the compound `CCC(C)(C)NC(=O)CN(C(=O)c1snc(C(N)=O)c1N)c1ccc2c(c1)OCO2`, the inhibition is 11% (inactive). Under `CCN(CC)c1nc(N(CC)CC)[nH]c(=O)n1` stands 0% (inactive). Under `Cc1ccc(-c2noc(CCC(=O)NC3CCCc4ccccc43)n2)cc1` (stereo not given) stands 2% (inactive); under `CC1CCN(Cc2ccc(NC(=O)C3CCN(c4nnc(-n5cccc5)s4)CC3)cc2)CC1`, 0% (inactive). `COc1ccc2c(c1)n([O-])c1c([n+]2=O)CCC1`: the inhibition is 0% (inactive). Next, `Cc1cc(C)cc(NC(=O)c2nnn(Cc3cc(C)ccc3C)c2N)c1`: 0% (inactive); `CCn1ncc(C2=NOC(C(=O)NCc3ccc(Cl)cc3)C2)c1C` (stereo not given): 0% (inactive).

These data come from PubChem BioAssay.
